# Laboratory results published in article PMC7862700, “An all-to-all approach to the identification of sequence-specific readers for epigenetic DNA modifications on cytosine”.
# Tests used:
# Assay in all cases: DAPPL (digital affinity profiling via proximity ligation, sequencing); 10 mM Tris-HCl pH 7.5, 50 mM NaCl, 1 mM DTT, 4% glycerol, room temperature, 30 min; GST-TFs on glutathione beads, 16-mer random dsDNA library, 0.1% formaldehyde crosslink after washing; high values mean tight binding
# [1] = molecular target: T1, FEV (Homo sapiens, UniProt Q99581 1-238); conditions: protein: recombinant; tags: N-terminal GST; dsDNA, one strand shown
# T1 sequence: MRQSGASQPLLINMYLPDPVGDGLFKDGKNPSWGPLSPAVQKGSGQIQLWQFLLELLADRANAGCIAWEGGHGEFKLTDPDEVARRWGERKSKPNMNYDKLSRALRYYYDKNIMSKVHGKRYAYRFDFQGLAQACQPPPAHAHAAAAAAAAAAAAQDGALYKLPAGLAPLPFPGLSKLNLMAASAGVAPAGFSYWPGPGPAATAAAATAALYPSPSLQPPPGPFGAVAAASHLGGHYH
# How it was run: (§1)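 Binding signal is each hexamer's read frequency for a factor divided by its frequency in the tag-only sample. The factors were GST-fused human transcription factors from yeast, captured on glutathione beads, DNA-barcoded and pooled with that sample. Pools were incubated with 200 nmole of a random double-stranded 16-mer DNA library in Tris/NaCl/DTT/glycerol buffer at room temperature for 30 min, then washed, crosslinked with 0.1% formaldehyde, proximity-ligated with BsaI/T4 ligase (1 h, 37 °C), PCR-amplified and sequenced on an Illumina NextSeq500.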
# [2] = molecular target: ETV5 (Homo sapiens, UniProt P41161 1-510); conditions: protein: recombinant; tags: N-terminal GST; dsDNA, one strand shown
# How it was run: as §1
# [3] = molecular target: HSF1 (Homo sapiens, UniProt Q00613 1-529); conditions: protein: recombinant; tags: N-terminal GST; chain copies: 3; dsDNA, one strand shown
# How it was run: as §1
# [4] = molecular target: T2, SPIC (Homo sapiens, UniProt Q8N5J4 1-248); conditions: protein: recombinant; tags: N-terminal GST; dsDNA, one strand shown
# T2 sequence: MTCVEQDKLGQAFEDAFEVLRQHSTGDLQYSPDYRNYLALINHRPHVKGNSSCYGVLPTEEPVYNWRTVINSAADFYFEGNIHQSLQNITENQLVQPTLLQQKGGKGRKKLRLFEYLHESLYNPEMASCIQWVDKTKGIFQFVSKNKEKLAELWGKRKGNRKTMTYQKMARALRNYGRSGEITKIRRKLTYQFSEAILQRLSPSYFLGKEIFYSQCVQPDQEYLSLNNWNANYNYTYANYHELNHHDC
# How it was run: as §1
# [5] = molecular target: ELF4 (Homo sapiens, UniProt Q99607 1-663); conditions: protein: recombinant; tags: N-terminal GST; dsDNA, one strand shown
# How it was run: as §1
# [6] = molecular target: T3, ELK4 (Homo sapiens, UniProt P28324-2 1-405); conditions: protein: recombinant; tags: N-terminal GST; dsDNA, one strand shown
# T3 sequence: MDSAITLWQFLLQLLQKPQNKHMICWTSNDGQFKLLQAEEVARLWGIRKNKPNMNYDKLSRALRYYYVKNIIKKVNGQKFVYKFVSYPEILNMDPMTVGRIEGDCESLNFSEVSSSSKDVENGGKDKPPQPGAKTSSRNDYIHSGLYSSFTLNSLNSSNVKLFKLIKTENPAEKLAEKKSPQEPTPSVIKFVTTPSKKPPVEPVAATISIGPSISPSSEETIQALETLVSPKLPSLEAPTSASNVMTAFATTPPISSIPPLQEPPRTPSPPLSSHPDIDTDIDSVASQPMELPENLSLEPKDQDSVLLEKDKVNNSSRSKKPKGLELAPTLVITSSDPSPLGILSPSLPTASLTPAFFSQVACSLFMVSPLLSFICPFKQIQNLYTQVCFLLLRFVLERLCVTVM
# How it was run: as §1
# [7] = molecular target: T4, ETV2 (Homo sapiens, UniProt O00321 1-342); conditions: protein: recombinant; tags: N-terminal GST; dsDNA, one strand shown
# T4 sequence: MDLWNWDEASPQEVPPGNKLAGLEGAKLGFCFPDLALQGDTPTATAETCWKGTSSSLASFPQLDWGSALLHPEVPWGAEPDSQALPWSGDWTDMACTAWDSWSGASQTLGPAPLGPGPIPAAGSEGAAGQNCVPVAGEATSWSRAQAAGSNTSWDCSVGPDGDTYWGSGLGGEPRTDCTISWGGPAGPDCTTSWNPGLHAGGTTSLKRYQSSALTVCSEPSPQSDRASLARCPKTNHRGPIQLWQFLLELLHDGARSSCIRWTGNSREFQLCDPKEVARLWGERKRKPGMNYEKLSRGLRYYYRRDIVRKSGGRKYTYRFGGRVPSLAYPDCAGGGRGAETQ
# How it was run: as §1
# [8] = molecular target: T5, ELF3 (Homo sapiens, UniProt P78545 1-371); conditions: protein: recombinant; tags: N-terminal GST; dsDNA, one strand shown
# T5 sequence: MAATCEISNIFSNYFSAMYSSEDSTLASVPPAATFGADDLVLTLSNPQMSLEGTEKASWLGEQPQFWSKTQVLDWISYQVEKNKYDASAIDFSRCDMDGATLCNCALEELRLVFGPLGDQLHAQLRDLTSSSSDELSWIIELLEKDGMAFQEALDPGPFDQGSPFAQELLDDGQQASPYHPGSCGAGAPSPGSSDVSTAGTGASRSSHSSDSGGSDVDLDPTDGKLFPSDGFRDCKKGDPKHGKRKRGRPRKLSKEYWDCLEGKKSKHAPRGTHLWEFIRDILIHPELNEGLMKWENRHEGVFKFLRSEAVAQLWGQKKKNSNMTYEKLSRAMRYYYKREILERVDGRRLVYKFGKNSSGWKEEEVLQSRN
# How it was run: as §1
# [9] = molecular target: CRX (Homo sapiens, UniProt O43186 1-299); conditions: protein: recombinant; tags: N-terminal GST; dsDNA, one strand shown
# How it was run: as §1
# [10] = molecular target: ETV1 (Homo sapiens, UniProt P50549 1-477); conditions: protein: recombinant; tags: N-terminal GST; dsDNA, one strand shown
# How it was run: as §1
# [11] = molecular target: T6, ERF (Homo sapiens, UniProt P50548 1-548); conditions: protein: recombinant; tags: N-terminal GST; dsDNA, one strand shown
# T6 sequence: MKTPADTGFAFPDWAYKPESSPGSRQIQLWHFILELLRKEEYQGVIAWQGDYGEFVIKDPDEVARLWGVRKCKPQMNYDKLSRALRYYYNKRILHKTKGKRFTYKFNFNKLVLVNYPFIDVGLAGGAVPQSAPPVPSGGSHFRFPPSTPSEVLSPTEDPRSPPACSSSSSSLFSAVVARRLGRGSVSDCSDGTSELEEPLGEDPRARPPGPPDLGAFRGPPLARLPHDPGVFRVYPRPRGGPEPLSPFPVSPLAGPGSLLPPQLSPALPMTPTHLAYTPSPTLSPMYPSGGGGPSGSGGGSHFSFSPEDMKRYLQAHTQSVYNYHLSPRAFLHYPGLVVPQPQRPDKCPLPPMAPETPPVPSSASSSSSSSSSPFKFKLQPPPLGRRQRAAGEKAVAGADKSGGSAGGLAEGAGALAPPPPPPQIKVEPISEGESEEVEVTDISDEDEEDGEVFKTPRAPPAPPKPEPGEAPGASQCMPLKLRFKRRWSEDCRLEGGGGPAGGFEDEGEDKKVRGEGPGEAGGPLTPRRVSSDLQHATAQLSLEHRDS
# How it was run: as §1
# [12] = molecular target: T7, ETV3L (Homo sapiens, UniProt Q6ZN32 1-361); conditions: protein: recombinant; tags: N-terminal GST; dsDNA, one strand shown
# T7 sequence: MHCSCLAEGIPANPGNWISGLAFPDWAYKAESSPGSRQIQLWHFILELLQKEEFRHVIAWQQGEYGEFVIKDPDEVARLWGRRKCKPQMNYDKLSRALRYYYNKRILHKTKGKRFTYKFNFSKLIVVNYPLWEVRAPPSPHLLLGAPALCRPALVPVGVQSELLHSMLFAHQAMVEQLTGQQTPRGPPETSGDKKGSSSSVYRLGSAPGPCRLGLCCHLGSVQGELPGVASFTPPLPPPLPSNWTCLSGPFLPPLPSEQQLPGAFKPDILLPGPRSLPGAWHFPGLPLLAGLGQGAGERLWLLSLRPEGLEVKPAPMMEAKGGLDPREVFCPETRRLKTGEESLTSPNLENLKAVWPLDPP
# How it was run: as §1
# [13] = molecular target: T8, ETS2 (Homo sapiens, UniProt P15036 1-469); conditions: protein: recombinant; tags: N-terminal GST; dsDNA, one strand shown
# T8 sequence: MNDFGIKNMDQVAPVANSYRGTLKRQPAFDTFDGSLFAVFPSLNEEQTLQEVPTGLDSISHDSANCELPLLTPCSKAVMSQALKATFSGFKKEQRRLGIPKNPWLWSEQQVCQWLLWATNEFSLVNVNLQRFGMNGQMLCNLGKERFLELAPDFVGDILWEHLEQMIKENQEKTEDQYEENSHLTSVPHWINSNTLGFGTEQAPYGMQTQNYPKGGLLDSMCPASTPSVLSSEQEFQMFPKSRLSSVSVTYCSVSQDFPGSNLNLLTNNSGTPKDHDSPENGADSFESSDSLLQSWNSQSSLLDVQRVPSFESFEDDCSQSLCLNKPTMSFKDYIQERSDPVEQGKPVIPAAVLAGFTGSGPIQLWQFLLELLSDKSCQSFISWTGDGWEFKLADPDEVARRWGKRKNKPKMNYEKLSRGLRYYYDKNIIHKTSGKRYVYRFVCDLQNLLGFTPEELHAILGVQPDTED
# How it was run: as §1
# [14] = molecular target: T9, SPDEF (Homo sapiens, UniProt O95238 1-335); conditions: protein: recombinant; tags: N-terminal GST; dsDNA, one strand shown
# T9 sequence: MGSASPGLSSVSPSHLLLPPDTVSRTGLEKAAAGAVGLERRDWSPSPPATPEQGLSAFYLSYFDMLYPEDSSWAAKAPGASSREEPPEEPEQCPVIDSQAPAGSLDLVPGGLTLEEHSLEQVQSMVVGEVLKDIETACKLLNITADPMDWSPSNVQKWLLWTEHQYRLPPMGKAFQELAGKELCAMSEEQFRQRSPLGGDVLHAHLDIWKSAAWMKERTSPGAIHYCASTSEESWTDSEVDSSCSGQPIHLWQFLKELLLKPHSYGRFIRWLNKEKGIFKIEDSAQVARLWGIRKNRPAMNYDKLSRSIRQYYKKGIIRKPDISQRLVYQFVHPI
# How it was run: as §1
# [15] = molecular target: T10, ETV7 (Homo sapiens, UniProt Q9Y603 1-341); conditions: protein: recombinant; tags: N-terminal GST; dsDNA, one strand shown
# T10 sequence: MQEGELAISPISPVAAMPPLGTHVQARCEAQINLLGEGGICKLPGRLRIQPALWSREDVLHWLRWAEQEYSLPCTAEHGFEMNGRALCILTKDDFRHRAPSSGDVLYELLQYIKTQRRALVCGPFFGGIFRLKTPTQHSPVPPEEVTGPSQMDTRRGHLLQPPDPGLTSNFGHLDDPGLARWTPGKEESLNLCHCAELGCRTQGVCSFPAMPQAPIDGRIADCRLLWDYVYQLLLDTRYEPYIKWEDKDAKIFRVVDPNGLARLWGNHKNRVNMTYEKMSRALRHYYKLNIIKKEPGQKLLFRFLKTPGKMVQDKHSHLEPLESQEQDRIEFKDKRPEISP
# How it was run: as §1
# [16] = molecular target: T11, ELF5 (Homo sapiens, UniProt Q9UKW6-2 1-255); conditions: protein: recombinant; tags: N-terminal GST; dsDNA, one strand shown
# T11 sequence: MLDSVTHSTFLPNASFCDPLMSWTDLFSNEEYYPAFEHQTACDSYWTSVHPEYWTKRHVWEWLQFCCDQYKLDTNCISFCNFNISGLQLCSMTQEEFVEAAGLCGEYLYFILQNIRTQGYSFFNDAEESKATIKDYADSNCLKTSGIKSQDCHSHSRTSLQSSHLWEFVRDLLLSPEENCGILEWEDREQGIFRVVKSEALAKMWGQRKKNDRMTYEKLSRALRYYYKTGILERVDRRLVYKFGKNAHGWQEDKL
# How it was run: as §1
# [17] = molecular target: T12, ETV3 (Homo sapiens, UniProt P41162-2 1-143); conditions: protein: recombinant; tags: N-terminal GST; dsDNA, one strand shown
# T12 sequence: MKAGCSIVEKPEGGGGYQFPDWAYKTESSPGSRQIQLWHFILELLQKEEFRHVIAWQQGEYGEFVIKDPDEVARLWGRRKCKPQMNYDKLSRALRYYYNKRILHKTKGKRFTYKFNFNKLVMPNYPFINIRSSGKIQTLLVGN
# How it was run: as §1
# [18] = molecular target: ETV6 (Homo sapiens, UniProt P41212 1-452); conditions: protein: recombinant; tags: N-terminal GST; dsDNA, one strand shown
# How it was run: as §1
# Chain of HSF1 (Q00613 whole entry): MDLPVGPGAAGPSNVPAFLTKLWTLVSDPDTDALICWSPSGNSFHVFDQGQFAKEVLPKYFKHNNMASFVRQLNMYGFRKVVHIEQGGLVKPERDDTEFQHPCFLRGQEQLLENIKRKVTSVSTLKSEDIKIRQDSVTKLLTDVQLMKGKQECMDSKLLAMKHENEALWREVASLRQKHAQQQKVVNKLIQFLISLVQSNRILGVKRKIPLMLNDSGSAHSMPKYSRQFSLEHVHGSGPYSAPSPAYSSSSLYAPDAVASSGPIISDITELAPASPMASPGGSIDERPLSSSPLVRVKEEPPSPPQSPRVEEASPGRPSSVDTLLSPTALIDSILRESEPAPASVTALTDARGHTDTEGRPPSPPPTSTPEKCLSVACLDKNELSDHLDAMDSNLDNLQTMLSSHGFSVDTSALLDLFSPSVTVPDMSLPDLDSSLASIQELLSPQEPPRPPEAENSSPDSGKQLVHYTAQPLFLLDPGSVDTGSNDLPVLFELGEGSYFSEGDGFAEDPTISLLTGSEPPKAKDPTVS
# Chain of CRX (O43186 whole entry): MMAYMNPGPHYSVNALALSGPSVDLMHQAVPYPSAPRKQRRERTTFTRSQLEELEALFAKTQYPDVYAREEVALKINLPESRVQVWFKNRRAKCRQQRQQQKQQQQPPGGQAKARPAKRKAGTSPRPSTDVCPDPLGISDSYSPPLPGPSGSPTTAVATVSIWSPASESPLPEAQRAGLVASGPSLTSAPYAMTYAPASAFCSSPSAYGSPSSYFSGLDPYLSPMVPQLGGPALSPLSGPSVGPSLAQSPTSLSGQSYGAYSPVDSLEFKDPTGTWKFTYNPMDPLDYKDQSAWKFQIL
# Chain of ETV1 (P50549 whole entry): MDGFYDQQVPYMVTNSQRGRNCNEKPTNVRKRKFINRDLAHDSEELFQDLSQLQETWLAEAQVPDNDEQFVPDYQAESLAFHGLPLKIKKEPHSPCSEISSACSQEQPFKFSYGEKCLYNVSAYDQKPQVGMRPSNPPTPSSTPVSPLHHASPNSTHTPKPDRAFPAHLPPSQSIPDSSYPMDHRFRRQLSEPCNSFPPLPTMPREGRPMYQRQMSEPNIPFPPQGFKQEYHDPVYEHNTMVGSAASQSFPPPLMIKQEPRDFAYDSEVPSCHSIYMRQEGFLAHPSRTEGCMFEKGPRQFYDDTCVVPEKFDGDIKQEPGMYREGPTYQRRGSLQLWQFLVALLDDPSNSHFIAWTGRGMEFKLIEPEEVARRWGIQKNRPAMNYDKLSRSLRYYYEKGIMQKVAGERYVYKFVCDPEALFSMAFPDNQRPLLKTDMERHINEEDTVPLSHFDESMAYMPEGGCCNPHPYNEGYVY
# Chain of ETV5 (P41161 whole entry): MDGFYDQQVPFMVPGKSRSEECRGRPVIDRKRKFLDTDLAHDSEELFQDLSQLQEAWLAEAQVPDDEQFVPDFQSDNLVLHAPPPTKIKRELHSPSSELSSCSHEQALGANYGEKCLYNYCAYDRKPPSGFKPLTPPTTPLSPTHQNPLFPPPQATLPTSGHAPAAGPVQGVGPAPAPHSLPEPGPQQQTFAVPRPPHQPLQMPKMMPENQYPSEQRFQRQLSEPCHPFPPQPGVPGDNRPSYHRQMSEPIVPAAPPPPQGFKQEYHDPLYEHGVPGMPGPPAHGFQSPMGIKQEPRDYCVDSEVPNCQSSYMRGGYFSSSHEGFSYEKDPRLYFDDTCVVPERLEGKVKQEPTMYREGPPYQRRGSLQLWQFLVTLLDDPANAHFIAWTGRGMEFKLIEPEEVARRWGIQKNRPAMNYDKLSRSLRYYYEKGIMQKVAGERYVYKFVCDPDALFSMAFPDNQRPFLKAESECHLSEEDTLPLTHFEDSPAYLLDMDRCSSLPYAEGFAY
# Chain of ELF4 (Q99607 whole entry): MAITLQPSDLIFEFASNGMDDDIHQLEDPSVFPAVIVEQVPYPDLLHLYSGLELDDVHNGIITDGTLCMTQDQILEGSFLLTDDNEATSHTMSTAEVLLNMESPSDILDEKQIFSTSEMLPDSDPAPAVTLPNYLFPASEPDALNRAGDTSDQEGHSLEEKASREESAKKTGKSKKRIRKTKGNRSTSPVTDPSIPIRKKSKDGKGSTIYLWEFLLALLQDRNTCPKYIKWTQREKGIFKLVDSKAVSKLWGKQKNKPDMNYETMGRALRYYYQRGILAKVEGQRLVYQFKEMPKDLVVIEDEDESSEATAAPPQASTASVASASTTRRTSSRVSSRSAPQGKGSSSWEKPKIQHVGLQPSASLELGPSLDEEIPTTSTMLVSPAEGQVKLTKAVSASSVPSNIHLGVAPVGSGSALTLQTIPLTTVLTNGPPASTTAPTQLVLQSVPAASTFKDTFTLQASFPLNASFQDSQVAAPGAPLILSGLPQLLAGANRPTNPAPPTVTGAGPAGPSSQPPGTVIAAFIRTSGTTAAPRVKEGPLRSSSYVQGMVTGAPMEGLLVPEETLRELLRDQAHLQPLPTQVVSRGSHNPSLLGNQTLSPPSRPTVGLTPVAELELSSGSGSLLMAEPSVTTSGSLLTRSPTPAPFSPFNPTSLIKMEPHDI
# Chain of ETV6 (P41212 whole entry): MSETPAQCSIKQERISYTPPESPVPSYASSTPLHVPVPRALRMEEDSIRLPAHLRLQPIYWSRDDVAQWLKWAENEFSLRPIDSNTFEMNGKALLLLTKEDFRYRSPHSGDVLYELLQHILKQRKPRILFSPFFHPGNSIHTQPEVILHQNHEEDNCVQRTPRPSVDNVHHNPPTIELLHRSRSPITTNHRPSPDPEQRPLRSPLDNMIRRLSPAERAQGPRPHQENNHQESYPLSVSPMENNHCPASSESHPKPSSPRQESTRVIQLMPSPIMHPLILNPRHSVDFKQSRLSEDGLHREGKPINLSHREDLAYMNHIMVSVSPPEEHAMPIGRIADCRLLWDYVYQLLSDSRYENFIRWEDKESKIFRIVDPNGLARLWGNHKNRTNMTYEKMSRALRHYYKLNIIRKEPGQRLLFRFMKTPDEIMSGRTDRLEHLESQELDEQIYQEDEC
sequence,measurement,setting,value
TTGTTA,binding signal,[1],"1.3 fold enrichment (6-mer frequency, TF over GST control)"
same,binding signal,[2],"1.31 fold enrichment (6-mer frequency, TF over GST control)"
same,binding signal,[3],"1.34 fold enrichment (6-mer frequency, TF over GST control)"
same,binding signal,[4],"1.31 fold enrichment (6-mer frequency, TF over GST control)"
same,binding signal,[5],"1.32 fold enrichment (6-mer frequency, TF over GST control)"
same,binding signal,[6],"1.47 fold enrichment (6-mer frequency, TF over GST control)"
same,binding signal,[7],"1.35 fold enrichment (6-mer frequency, TF over GST control)"
same,binding signal,[8],"1.08 fold enrichment (6-mer frequency, TF over GST control)"
same,binding signal,[9],"1.61 fold enrichment (6-mer frequency, TF over GST control)"
same,binding signal,[10],"1.35 fold enrichment (6-mer frequency, TF over GST control)"
same,binding signal,[11],"1.28 fold enrichment (6-mer frequency, TF over GST control)"
same,binding signal,[12],"1.35 fold enrichment (6-mer frequency, TF over GST control)"
same,binding signal,[13],"1.34 fold enrichment (6-mer frequency, TF over GST control)"
same,binding signal,[14],"1.26 fold enrichment (6-mer frequency, TF over GST control)"
same,binding signal,[15],"1.35 fold enrichment (6-mer frequency, TF over GST control)"
same,binding signal,[16],"1.29 fold enrichment (6-mer frequency, TF over GST control)"
same,binding signal,[17],"1.3 fold enrichment (6-mer frequency, TF over GST control)"
same,binding signal,[18],"1.33 fold enrichment (6-mer frequency, TF over GST control)"
